Inconclusive results are not listed. Activity calls are given as the source filed them. Unless noted, calls follow the shape of the full dose curve.
Assays:
[1] = target: Peroxisome proliferator-activated receptor delta (Homo sapiens) (UniProt Q03181); experiment: qHTS assay to identify small molecule agonists of the peroxisome proliferator-activated receptor delta (PPARd) signaling pathway (AID 743212)
Summary of the method: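 HEK293H UAS-bla reporter cells, human PPARd system; compounds delivered in DMSO after 5 h plating, then at 37 C. Beta-lactamase FRET read, 2 h RT substrate step.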

[2] = qHTS assay to identify small molecule antagonists of the peroxisome proliferator-activated receptor delta (PPARd) signaling pathway - cell viability counter screen (AID 743213; active = well fitted curve in the direction sought with a large enough effect in the repeat runs; an effect the other way counts as inactive or inconclusive; also: nearly all actives have a fitted effect of over 50% in size)
Summary of the method: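 Agonist-stimulated (L165041, 300 nM final) HEK293H PPARd UAS-bla cells are exposed to compounds for 17 h at 37 C, and ATP-based luminescence (CellTiter-Glo) from the same wells reports cytotoxicity.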

[3] = target: Peroxisome proliferator-activated receptor delta (Homo sapiens) (UniProt Q03181); experiment: qHTS assay to identify small molecule antagonists of the peroxisome proliferator-activated receptor delta (PPARd) signaling pathway (AID 743215; active = well fitted inhibition curve with a large enough effect in the signal ratio in the repeat runs, not every such curve was filed as active; the % refers to the signal ratio; also: series mostly up to about 62 µM)
Summary of the method: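 PPARd UAS-bla HEK293H cells were pre-incubated 5 h at 37 C, then given test compounds in DMSO plus agonist L165041 (300 nM final). After 17 h at 37 C, beta-lactamase FRET substrate was added; fluorescence read after 2 h at room temperature.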

[4] = qHTS assay to identify small molecule agonists of the farnesoid-X-receptor (FXR) signaling pathway - cell viability counter screen (AID 743218; active = well fitted curve in the direction sought with a large enough effect in the repeat runs; an effect the other way counts as inactive or inconclusive; also: nearly all actives have a fitted effect of over 45% in size)
Summary of the method: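 FXR-UAS-bla HEK 293T cells, plated 5 h at 37 C, were exposed to compounds for 16 h at 37 C. CellTiter-Glo was then added to the same wells as the bla readout; luminescence read after 30 min at room temperature.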

[5] = qHTS assay to identify small molecule antagonists of the farnesoid-X-receptor (FXR) signaling pathway - cell viability counter screen (AID 743221; active = well fitted cell-killing curve with a large enough effect in the repeat runs, not every such curve was filed as active; also: nearly all actives have a fitted effect of over 50% in size)
Summary of the method: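 Luminescence from CellTiter-Glo measures cytotoxicity in GeneBLAzer FXR-UAS-bla HEK 293T cells. Cells were exposed to compounds with 50 uM chenodeoxycholic acid (final) for 16 h at 37 C, in wells also used for the reporter readout.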

[6] = target: Vitamin D3 receptor (Homo sapiens) (UniProt P11473); experiment: qHTS assay to identify small molecule agonists of the vitamin D receptor (VDR) signaling pathway (AID 743222)
Vitamin D3 receptor (Homo sapiens), sequence (P11473 whole entry, looked up): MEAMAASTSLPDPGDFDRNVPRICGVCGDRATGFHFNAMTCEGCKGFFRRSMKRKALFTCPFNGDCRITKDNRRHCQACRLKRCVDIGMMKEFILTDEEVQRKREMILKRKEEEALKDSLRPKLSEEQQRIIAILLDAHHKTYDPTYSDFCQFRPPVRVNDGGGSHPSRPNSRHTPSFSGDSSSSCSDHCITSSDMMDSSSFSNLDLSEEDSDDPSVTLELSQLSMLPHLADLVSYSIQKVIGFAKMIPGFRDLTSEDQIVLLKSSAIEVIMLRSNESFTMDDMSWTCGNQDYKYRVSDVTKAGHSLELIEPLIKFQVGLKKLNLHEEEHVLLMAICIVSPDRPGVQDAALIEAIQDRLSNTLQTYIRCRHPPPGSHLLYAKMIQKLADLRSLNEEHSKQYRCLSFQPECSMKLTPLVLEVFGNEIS
Summary of the method: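 VDR-bla cells were plated 4 h at 37C/5% CO2, then exposed to compounds in DMSO for 16 h. After LiveBLAzer B/G FRET substrate addition and 2 h at room temperature, beta-lactamase reporter fluorescence was read.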

[7] = target: Vitamin D3 receptor (Homo sapiens) (UniProt P11473); experiment: qHTS assay to identify small molecule antagonists of the vitamin D receptor (VDR) signaling pathway (AID 743223; active = well fitted inhibition curve with a large enough effect in the signal ratio in the repeat runs, not every such curve was filed as active; the % refers to the signal ratio)
Summary of the method: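 Antagonist mode uses 1alpha,25-dihydroxyvitamin D3 at 3 nM final as stimulus. VDR-bla cells receive compounds in DMSO, incubate 16 h at 37C, then a beta-lactamase FRET substrate for 2 h at room temperature before fluorescence measurement.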

[8] = qHTS assay to identify small molecule agonists of the vitamin D receptor (VDR) signaling pathway - cell viability counter screen (AID 743224; active = well fitted curve in the direction sought with a large enough effect in the repeat runs; an effect the other way counts as inactive or inconclusive; also: series mostly up to about 63 µM; nearly all actives have a fitted effect of over 50% in size)
Summary of the method: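 VDR-bla cells were preincubated 4 h at 37C/5% CO2, then exposed to compounds for 16 h. After the 2 h room-temperature bla FRET read, CellTiter-Glo was added to the same wells and luminescence read after 30 min.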

[9] = qHTS assay to identify small molecule antagonists of the vitamin D receptor (VDR) signaling pathway - cell viability counter screen (AID 743225; active = well fitted curve in the direction sought with a large enough effect in the repeat runs; an effect the other way counts as inactive or inconclusive; also: nearly all actives have a fitted effect of over 50% in size)
Summary of the method: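 Read-out: CellTiter-Glo luminescence measured 30 min after reagent addition at room temperature. Cells were VDR-bla HEK 293T exposed 16 h at 37C, 5% CO2, to compound with 3 nM final calcitriol agonist.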

[10] = qHTS assay to identify small molecule agonists of the NFkB signaling pathway (AID 1159509; active = well fitted curve in the direction sought with a large enough effect in the signal ratio in the repeat runs, not every such curve was filed as active; the % refers to the signal ratio; also: series mostly up to about 61 µM)
Summary of the method: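 After overnight attachment, reporter cells received test compounds, DMSO or positive controls and were incubated 5 hr at 37 C. FRET substrate was then added for 1.5 hr at room temperature before dual-emission fluorescence reading.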

[11] = qHTS assay to identify small molecule agonists of the NFkB signaling pathway - cell viability counter screen (AID 1159515); also: series mostly up to about 61 µM; nearly all actives have a fitted effect of over 55% in size
Summary of the method: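 NFkB-bla ME-180 cells, 2,000/well, were plated overnight at 37 C, 5% CO2, then exposed to compounds in DMSO for 5 hr. After the bla FRET read, CellTiter-Glo was added to the same wells; luminescence was read after 30 min at room temperature.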

[12] = qHTS assay to identify small molecule agonists of the endoplasmic reticulum stress response signaling pathway (AID 1159516; active = well fitted activation curve with a large enough effect in the signal ratio in the repeat runs, not every such curve was filed as active; the % refers to the signal ratio)
Summary of the method: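 CellSensor ESRE-bla HeLa cells, carrying a beta-lactamase reporter driven by the ER stress response element, were plated overnight and exposed to compounds for 5 hr at 37 C. Reporter activity was read as FRET substrate fluorescence after 2 hr at room temperature.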

[13] = qHTS assay to identify small molecule agonists of the endoplasmic reticulum stress response signaling pathway - cell viability counter screen (AID 1159517)
Summary of the method: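 Cells, HeLa ESRE-bla; density, 1,500/well; dosing, 5 hr at 37 C, 5% CO2; readout, CellTiter-Glo luminescence after 30 min RT.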

[14] = qHTS assay to identify small molecule antagonists of the retinoid-related orphan receptor gamma (ROR-gamma) signaling pathway - cell viability counter screen (AID 1159520; active = well fitted curve in the direction sought with a large enough effect in the repeat runs; an effect the other way counts as inactive or inconclusive; also: nearly all actives have a fitted effect of over 50% in size)
Summary of the method: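 Cytotoxicity was read from cellular ATP (CellTiter-Glo luminescence) after 16 hr at 37 C with 1 uM doxycycline induction. The inducer was added 2 hr after compound transfer to Tet-on ROR gamma CHO cells.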

[15] = target: Nuclear receptor ROR-gamma (Homo sapiens) (UniProt P51449); experiment: qHTS assay to identify small molecule antagonists of the retinoid-related orphan receptor gamma (ROR-gamma) signaling pathway (AID 1159521; active = well fitted curve in the direction sought with a large enough effect in the repeat runs; an effect the other way counts as inactive or inconclusive)
Summary of the method: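 CHO Tet-on RORγ, RORE-luc reporter. Cpd 2 h pre-incubation, then dox hyclate 1 uM final, 16 h, 37 C/5% CO2. ONE-Glo luminescence; decrease = antagonist.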

[16] = qHTS assay to identify small molecule agonists of the AP-1 signaling pathway - cell viability counter screen (AID 1159525); also: nearly all actives have a fitted effect of over 55% in size
Summary of the method: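 Luminescent ATP readout (Cell Titer Glo, 30 min RT), normalised to DMSO and tetra n-octyl ammonium bromide controls. Cells were ME-180 AP-1-bla in 0.5% dialyzed FBS Opti-MEM, with a 5 h, 37 °C compound exposure.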

[17] = qHTS assay to identify small molecule agonists of the AP-1 signaling pathway (AID 1159526)
[18] = qHTS assay to identify small molecule agonists of the peroxisome proliferator-activated receptor delta (PPARd) signaling pathway - cell viability counter screen (AID 743211; active = well fitted curve in the direction sought with a large enough effect in the repeat runs; an effect the other way counts as inactive or inconclusive; also: nearly all actives have a fitted effect of over 55% in size)
Summary of the method: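 HEK293H PPARd-bla, 3000 cells/well; 5 h preincubation 37C/5% CO2; cpd in DMSO, 17 h 37C; B/G FRET substrate 2 h RT; CellTiter-Glo 30 min RT, luminescence.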

[19] = target: Bile acid receptor (Homo sapiens) (UniProt Q96RI1); experiment: qHTS assay to identify small molecule agonists of the farnesoid-X-receptor (FXR) signaling pathway (AID 743220; active = well fitted activation curve with a large enough effect in the signal ratio in the repeat runs, not every such curve was filed as active; the % refers to the signal ratio)
Bile acid receptor (Homo sapiens), sequence (Q96RI1 whole entry, looked up): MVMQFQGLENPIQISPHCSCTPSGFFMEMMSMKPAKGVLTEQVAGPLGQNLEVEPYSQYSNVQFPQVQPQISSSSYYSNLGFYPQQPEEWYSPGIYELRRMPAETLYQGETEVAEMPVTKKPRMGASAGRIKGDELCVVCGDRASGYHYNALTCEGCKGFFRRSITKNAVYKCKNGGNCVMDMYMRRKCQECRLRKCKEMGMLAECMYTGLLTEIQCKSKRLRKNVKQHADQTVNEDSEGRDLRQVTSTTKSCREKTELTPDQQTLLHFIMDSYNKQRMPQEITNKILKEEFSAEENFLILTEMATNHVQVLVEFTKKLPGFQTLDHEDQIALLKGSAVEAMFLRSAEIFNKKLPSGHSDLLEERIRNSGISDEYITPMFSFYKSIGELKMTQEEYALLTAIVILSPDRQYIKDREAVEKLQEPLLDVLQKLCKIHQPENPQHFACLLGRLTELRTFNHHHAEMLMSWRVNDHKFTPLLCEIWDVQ
Summary of the method: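 Beta-lactamase reporter under UAS control in GeneBLAzer FXR HEK 293T cells (5000/well) measured with LiveBLAzer FRET substrate after 2 h at room temperature. Compound exposure lasted 16 h at 37C.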

Measured: Potency

Peroxisome proliferator-activated receptor delta (Homo sapiens), sequence (Q03181 whole entry, looked up): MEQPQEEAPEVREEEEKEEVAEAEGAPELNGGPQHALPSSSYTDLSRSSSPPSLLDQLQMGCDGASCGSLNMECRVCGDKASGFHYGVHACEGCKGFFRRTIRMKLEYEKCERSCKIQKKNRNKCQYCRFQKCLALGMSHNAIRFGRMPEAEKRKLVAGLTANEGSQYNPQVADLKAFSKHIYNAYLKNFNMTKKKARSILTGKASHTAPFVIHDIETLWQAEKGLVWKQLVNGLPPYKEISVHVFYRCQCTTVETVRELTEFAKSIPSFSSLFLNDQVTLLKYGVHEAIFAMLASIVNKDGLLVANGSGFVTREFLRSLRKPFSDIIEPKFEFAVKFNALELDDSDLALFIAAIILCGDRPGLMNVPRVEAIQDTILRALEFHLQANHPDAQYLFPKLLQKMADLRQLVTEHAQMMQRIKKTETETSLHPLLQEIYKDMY

CCNc1nc(Cl)nc(NC(C)C)n1
not listed: [18] | [19]
inactive: all other assays above

O=C(O)CCCc1ccc(N(CCCl)CCCl)cc1
not listed: [14] | [15]
inactive: all other assays above

COc1cc(-c2ccc(N)c(OC)c2)ccc1N
not listed: [12] | [19]
inactive: all other assays above

CC(=O)/C=C/c1ccccc1
not listed: [18] | [19]
inactive: all other assays above

N#Cc1cccc(C#N)c1
not listed: [9] | [18] | [19]
inactive: all other assays above

CN(C)C(=O)C(c1ccccc1)c1ccccc1
not listed: [3] | [7] | [9] | [18] | [19]
inactive: all other assays above

CCOP(=S)(OCC)Oc1ccc([N+](=O)[O-])cc1
not listed: [6] | [7] | [9] | [18] | [19]
inactive: all other assays above

CNC(=O)O/N=C/C(C)(C)SC
not listed: [2] | [6] | [7] | [9] | [18]
inactive: all other assays above

Reference: PubChem BioAssay (Tox21)
